Results taken from PubChem BioAssay (EPA / NIEHS).
The source made the active and inactive calls. Rule for the calls: active = hit-call score of the fitted dose curve at least 0.9, where 1 is the maximum; inactive = score below 0.9.

read-out: Vascular cell adhesion molecule 1 (VCAM1), VCAM1 (gene 7412); test: BSK_LPS_VCAM1: BioMAP Diversity Plus: LPS Assay for Vascular cell adhesion molecule 1 (VCAM1) Biomarker Activity (AID 2283086); conditions: primary human HUVEC with PBMC; actives raise or lower the signal
Experimental: BSK_LPS is a cell-based, multiplexed-readout assay that uses umbilical vein endothelium and peripheral blood mononuclear cells, a human vascular primary cell co-culture, with measurements taken at 24 hours after chemical dosing in a 96-well plate.BSK_LPS_VCAM1 is an assay component measured in the BSK_LPS assay. It measures VCAM-1 antibody related to regulation of gene expression using ELISA technology.Data from the assay component BSK_LPS_VCAM1 was analyzed into 1 assay endpoint. This assay endpoint, BSK_LPS_VCAM1, was analyzed with bidirectional fitting relative to DMSO as the negative control and baseline of activity. Using a type of binding reporter, gain or loss-of-signal activity can be used to understand changes in the signaling as they relate to the gene VCAM1. Furthermore, this assay endpoint can be referred to as a primary readout, because this assay has produced multiple assay endpoints where this one serves a signaling function. To generalize the intended target to other relatable targets, this assay endpoint is annotated to the cell adhesion molecules intended target family, where the subfamily is Immunoglobulin CAM.
The levels of cell surface (or secreted, indicated by the prefix "s") biomarker endpoints were measured by ELISA. Overt cytotoxicity to cells in confluent adherent cultures (all systems other than the BT system) was assessed by measuring total protein levels using sulforhodamine B (SRB) staining in parallel cultures at the time of biomarker measurements, indicated as SRB endpoints. For proliferation assays for adherent cell types, individual cell types are cultured at sub-confluence and relative cell numbers quantified by SRB staining at time points optimized for each system (48 h: 3C and CASM3C systems; 72 h: BT and HDF3CGF systems; 96 h: SAg system). SRB was performed by staining cells with 0.1% SRB after fixation with 10% TCA and reading wells at 560 nm.Viability and proliferation of PBMC (T cells) was quantified by Alamar Blue reduction for the SAg and BT systems. For PBMC viability (referred to as PBMC Cytotoxicity within the assay endpoint names), cells were plated (75,000/well in a 96-well plate) and then chemical samples added for 1 h before addition of activators, SEB and TSST-1 (20 ng/mL final concentration each). Cells were incubated for 90 h. Then, Alamar Blue (20 uL/well) (Invitrogen, Cat DAL1100) was added for 6 h, and the plates were read with a fluorescence microplate reader at 546/580 nm (excitation/emission). For PBMC proliferation, cells were plated and activated as above but incubated for only 16 h prior to addition of Alamar Blue. Plates were read after 6 h.

| SMILES | outcome | AC50 |
| --- | --- | --- |
| CC(C)c1ccc(C(C)C)cc1 | inactive | – |
| COC(=O)c1ccc(C)cc1 | inactive | – |
| CC(=O)[C@H]1CC[C@H]2[C@@H]3CC=C4C[C@@H](O)CC[C@]4(C)[C@H]3CC[C@]12C | inactive | – |
| CC1COc2ccccc2N1C(=O)C(Cl)Cl (stereo not given) | – | 9.65 µM (active) |
| O=C(O)c1cn(C2CC2)c2cc(N3CCNCC3)c(F)cc2c1=O | inactive | – |
| CCCCCCCCC=O | inactive | – |
| CCn1c2ccccc2c2cc(N)ccc21 | inactive | – |
| CCCCC(CC)COC(=O)/C=C\C(=O)OCC(CC)CCCC (stereo not given) | – | 11.9 µM (active) |
| C#C[C@]1(O)CC[C@H]2[C@@H]3CCC4=Cc5oncc5C[C@]4(C)[C@H]3CC[C@@]21C | inactive | – |
| O=C(O)c1cn(-c2ccc(F)cc2)c2cc(N3CCNCC3)c(F)cc2c1=O | inactive | – |
| CNC[C@H](O)c1cccc(O)c1 | inactive | – |
| CCC(=O)OCc1ccccc1 | inactive | – |
| COc1cc(C=O)ccc1OC(=O)C(C)C | inactive | – |
| Cc1cc(C2(c3cc(C)c(O)cc3C)OS(=O)(=O)c3ccccc32)c(C)cc1O | inactive | – |
| C=C[Si](OCC)(OCC)OCC | inactive | – |
| O=P(c1ccccc1)(c1ccccc1)c1ccccc1 | inactive | – |
| O=C1OC2(c3cc(Br)c(O)c(Br)c3Oc3c2cc(Br)c(O)c3Br)c2c(Cl)c(Cl)c(Cl)c(Cl)c21 | – | 5.55 µM (active) |
| Cc1ccc2n[nH]nc2c1 | inactive | – |
| CC(C)(COC(=O)c1ccccc1)COC(=O)c1ccccc1 | – | 26.2 µM (active) |
| Nc1cc([N+](=O)[O-])ccc1O | inactive | – |

| SMILES | outcome | AC50 |
| --- | --- | --- |
| CCCCCCCCCC=O | inactive | – |
| N#Cc1ccc(CC(=NNC(=O)Nc2ccc(OC(F)(F)F)cc2)c2cccc(C(F)(F)F)c2)cc1 | inactive | – |
| O=C(O)c1ccc([N+](=O)[O-])cc1 | inactive | – |
| c1ccc2c(c1)c1cccc3ccc4cccc2c4c31 | inactive | – |
| CN(CCOc1ccc(CC2SC(=O)NC2=O)cc1)c1ccccn1 (stereo not given) | inactive | – |
| CC(=O)Nc1ccccc1O | inactive | – |
| O=C1CCCCCCCCCCCCCCO1 | – | 23.5 µM (active) |
| CC1CCC(C(C)CS)CC1S (stereo not given) | – | 34.8 µM (active) |
| c1ccc2sc(SN(C3CCCCC3)C3CCCCC3)nc2c1 | inactive | – |
| CCCCC(CC)COCCC#N (stereo not given) | inactive | – |
| CC(=O)O[C@]1(C(C)=O)CC[C@H]2[C@@H]3C[C@H](C)C4=CC(=O)CC[C@]4(C)[C@H]3CC[C@@]21C | inactive | – |
| OC1OC[C@@H](O)[C@H](O)[C@H]1O (stereo not given in full) | inactive | – |
| C=C(C)C(=O)O[C@H]1C[C@@H]2CC[C@@]1(C)C2(C)C | – | 30.6 µM (active) |
| CCc1c(C)cc(N)c(CC)c1N | inactive | – |
| O=C=NC1CCC(CC2CCC(N=C=O)CC2)CC1 (stereo not given) | inactive | – |
| NCCNCCN | inactive | – |
| O=C(O)C[C@H](O)C[C@H](O)/C=C/c1c(C2CC2)nc2ccccc2c1-c1ccc(F)cc1 | inactive | – |
| CCCCC/C=C/C=C/C=O | – | 30 µM (active) |
| CCCCCCCCCCCCCCCCCC(=O)OCC(CC)CCCC (stereo not given) | inactive | – |
| CC(=O)/C=C/C1=C(C)CCCC1(C)C | inactive | – |
